According to PubChem BioAssay AID1159580 (chemical genetic matrix, 2015):
The campaign covered roughly 5,500 compounds. About 2,000 (36%) were called active. Another 18% or so got no clear call; they are omitted. Some of the results follow. Unmarked numbers belong to inactive results. No stated cut-off is given here; in the data, active means normalized growth mostly below about 0.91 (no sharp cut-off); inconclusive means no clear call, values can overlap the other calls; inactive means mostly above about 0.92.

Assay: chemical genetic growth profiling, strain panel (AID 1159580);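 further: tested at 20 µM; growth read once vehicle control cultures reached saturation at 30 °C; 1 = growth at the plate median or of vehicle wells; lower values mean less growth of the strain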
Settings: S. cerevisiae deletion strains, growth OD

SMILES: O=[N+]([O-])c1ccsc1Oc1cccc(C(F)(F)F)c1
- normalized growth (locus YAR019C, strain CDC15, active compounds read low): 0.945
- normalized growth (locus YBL105C, strain PKC1, active compounds read low): 0.986
- normalized growth (locus YBR135W, strain CKS1, active compounds read low): 0.95
- normalized growth (locus YBR136W, strain MEC1, active compounds read low): 0.976
- normalized growth (locus YBR160W, strain CDC28, active compounds read low): 1.01
- normalized growth (locus YDL017W, strain CDC7, active compounds read low): 0.987
- normalized growth (locus YDL028C, strain MPS1, active compounds read low): 0.989
- normalized growth (locus YDL101C, strain DUN1, active compounds read low): 0.958
- normalized growth (locus YDL108W, strain KIN28, active compounds read low): 0.979
- normalized growth (locus YDL132W, strain cdc53, active compounds read low): 0.946
- normalized growth (locus YDL214C, strain PRR2, active compounds read low): 0.909
- normalized growth (locus YDR052C, strain DBF4, active compounds read low): 0.989
- normalized growth (locus YDR054C, strain cdc34, active compounds read low): 0.929
- normalized growth (locus YDR226W, strain ADK1, active compounds read low): 0.973
- normalized growth (locus YDR477W, strain SNF1, active compounds read low): 0.876
- normalized growth (locus YER123W, strain YCK3, active compounds read low): 0.814
- normalized growth (locus YER133W, strain GLC7, active compounds read low): 0.831
- normalized growth (locus YFL009W, strain cdc4, active compounds read low): 0.925
- normalized growth (locus YFL029C, strain CAK1, active compounds read low): 0.94
- normalized growth (locus YFR003C, strain YPI1, active compounds read low): 0.984
- normalized growth (locus YFR019W, strain FAB1, active compounds read low): 0.927
- normalized growth (locus YFR028C, strain CDC14, active compounds read low): 0.955
- normalized growth (locus YGR040W, strain KSS1, active compounds read low): 0.857
- normalized growth (locus YGR052W, strain FMP48, active compounds read low): 0.88
- normalized growth (locus YGR092W, strain DBF2, active compounds read low): 0.769
- normalized growth (locus YHR030C, strain SLT2, active compounds read low): 1.26 [resistant] (active)
- normalized growth (locus YHR079C, strain IRE1, active compounds read low): 0.962
- normalized growth (locus YHR082C, strain KSP1, active compounds read low): 0.907
- normalized growth (locus YHR205W, strain SCH9, active compounds read low): 0.872
- normalized growth (locus YIL147C, strain SLN1, active compounds read low): 0.979
- normalized growth (locus YJL095W, strain BCK1, active compounds read low): 0.861
- normalized growth (locus YJL128C, strain PBS2, active compounds read low): 0.939
- normalized growth (locus YJL157C, strain FAR1, active compounds read low): 0.887
- normalized growth (locus YJR016C, strain ILV3, active compounds read low): 0.952
- normalized growth (locus YJR066W, strain TOR1 (second series), active compounds read low): 0.71
- normalized growth (locus YJR066W, strain TOR1, active compounds read low): 0.926
- normalized growth (locus YKL048C, strain ELM1, active compounds read low): 0.912
- normalized growth (locus YKL067W, strain YNK1, active compounds read low): 0.905
- normalized growth (locus YKL101W, strain HSL1, active compounds read low): 0.931
- normalized growth (locus YKL193C, strain SDS22, active compounds read low): 0.944
- normalized growth (locus YKL203C, strain TOR2, active compounds read low): 0.887
- normalized growth (locus YLR113W, strain HOG1, active compounds read low): 0.821 (active)
- normalized growth (locus YLR133W, strain CKI1, active compounds read low): 0.936
- normalized growth (locus YLR403W, strain SFP1, active compounds read low): 0.852
- normalized growth (locus YML070W, strain DAK1, active compounds read low): 0.895
- normalized growth (locus YMR001C, strain CDC5, active compounds read low): 0.956
- normalized growth (locus YMR205C, strain PFK2 (second series), active compounds read low): 0.911
- normalized growth (locus YMR277W, strain FCP1, active compounds read low): 0.94
- normalized growth (locus YNL006W, strain LST8, active compounds read low): 0.946
- normalized growth (locus YNL020C, strain ARK1, active compounds read low): 0.925
- normalized growth (locus YNL161W, strain CBK1, active compounds read low): 0.972
- normalized growth (locus YNL183C, strain NPR1, active compounds read low): 0.869
- normalized growth (locus YNL207W, strain RIO2, active compounds read low): 0.96
- normalized growth (locus YNL222W, strain SSU72, active compounds read low): 0.972
- normalized growth (locus YNL307C, strain MCK1 (second series), active compounds read low): 0.939
- normalized growth (locus YOL078W, strain AVO1, active compounds read low): 0.93
- normalized growth (locus YOL136C, strain PFK27, active compounds read low): 0.89
- normalized growth (locus YOR061W, strain CKA2, active compounds read low): 0.88
- normalized growth (locus YOR119C, strain RIO1, active compounds read low): 0.883
- normalized growth (locus YOR231W, strain MKK1, active compounds read low): 0.849
- normalized growth (locus YOR329C, strain SCD5, active compounds read low): 0.984
- normalized growth (locus YPL031C, strain PHO85, active compounds read low): 0.842
- normalized growth (locus YPL153C, strain RAD53, active compounds read low): 0.846
- normalized growth (locus YPL204W, strain HRR25, active compounds read low): 0.845
- normalized growth (locus YPL209C, strain IPL1, active compounds read low): 0.984
- normalized growth (locus YPL256C, strain CLN2, active compounds read low): 0.991
- normalized growth (locus YPR025C, strain CCL1, active compounds read low): 0.98
- normalized growth (locus YPR106W, strain ISR1, active compounds read low): 0.966
- normalized growth (locus YPR111W, strain DBF20, active compounds read low): 0.96
- normalized growth (strain NNK1, active compounds read low): 0.976
- normalized growth (strain TSCII, active compounds read low): 0.932
